PubChem BioAssay (Tox21)
Values without a mark were called inactive. Results filed as inconclusive are left out. Entries that show only a call come without a potency. Activity calls are given as the source filed them. Unless noted, the call rests on the fitted dose curve; in most records, active means well fitted curve in the direction sought with a large enough effect in the repeat runs; inconclusive means weak or mixed curves; inactive means no such curve, though single readings can be large; an effect the other way counts as inactive or inconclusive.

Columns and labels:
[1] = biological target: Thyrotropin-releasing hormone receptor (Homo sapiens) (UniProt P34981); assay: qHTS assay to identify small molecule agonists of the thyrotropin-releasing hormone receptor (TRHR) signaling pathway (AID 1346891; calls by dose curve; further: series mostly up to about 58 µM)
Method in brief: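 Readout was intracellular calcium fluorescence in TRHR-Hek293 cells. Cells were incubated 18 h, dye-loaded 2 h at 37 °C, and treated with compound in agonist mode.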

[2] = Human pregnane X receptor (PXR) small molecule agonists, qHTS cell viability counter screen (AID 1346977); further: nearly all actives have a fitted effect of over 50% in size
Method in brief: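 In each well, the PXR reporter HepG2 line was checked for viability: CellTiter-Fluor reagent added 23hr post-dosing, fluorescence read after 1hr incubation at 37C.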

[3] = Caspase-3/7 induction in HepG2 cells by small molecules, qHTS assay (AID 1346978); further: nearly all actives have a fitted effect of over 15% in size; further: potency means the concentration at half of the fitted maximal effect
Method in brief: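 Wild-type HepG2 cells (2,000/well) were settled 5 h at 37 C, 5% CO2, then exposed to compounds in DMSO for 17 h. Caspase-3/7 activity was read by luminescence 30 min after adding Caspase-Glo 3/7 reagent at room temperature.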

[4] = Caspase-3/7 induction in CHO-K1 cells by small molecules, qHTS cell viability counter screen (AID 1346979); further: nearly all actives have a fitted effect of over 35% in size; further: potency means the concentration at half of the fitted maximal effect
Method in brief: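 Following a 5hr settling period, CHO-K1 cells at 1,500 per well received DMSO-dissolved compounds. Cell viability was quantified 16hr later by CellTiter-Fluor fluorescence, measured after 1hr with reagent at 37C.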

[5] = Caspase-3/7 induction in CHO-K1 cells by small molecules, qHTS assay (AID 1346980); further: nearly all actives have a fitted effect of over 15% in size; further: potency means the concentration at half of the fitted maximal effect
Method in brief: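 Wild-type cells were seeded at 1,500 per well and settled 5 hr at 37 C, 5% CO2, then exposed to DMSO-dissolved compounds for 17 hr. Caspase-Glo 3/7 reagent was added, and luminescence was read after 30min at room temperature.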

[6] = Caspase-3/7 induction in HepG2 cells by small molecules, qHTS cell viability counter screen (AID 1346981); further: nearly all actives have a fitted effect of over 30% in size; further: potency means the concentration at half of the fitted maximal effect
Method in brief: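 Fluorescence read-out of live-cell protease activity (CellTiter-Fluor) after 1 hr with reagent. This was measured in the same wells as the caspase-3/7 luminescence, on HepG2 cells exposed to DMSO-dissolved compounds for 16 hr at 37 C.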

[7] = biological target: Acetylcholinesterase (Homo sapiens) (UniProt P22303); assay: Acetylcholinesterase (AChE) small molecule antagonists: enzyme-based qHTS assay (AID 1347397; calls by dose curve; further: nearly all actives have a fitted effect of over 55% in size); settings: Potency: AChE enzyme activity inhibition
Method in brief: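 Tox21 library chemicals are tested in qHTS format against recombinant human AChE. The enzyme, dispensed at 50 mU/mL, sits with compound for 30 min at room temperature. A DTNB–acetylthiocholine cocktail follows, and colour is read after 10 min.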

[8] = biological target: Acetylcholinesterase (Homo sapiens) (UniProt P22303); assay: Acetylcholinesterase (AChE) small molecule antagonists: fluorescence cell-based qHTS assay (AID 1347398; calls by dose curve; further: nearly all actives have a fitted effect of over 50% in size); settings: Potency: AChE activity
Method in brief: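 Cellular AChE inhibition: SH-SY5Y cells treated with test chemical for 30 min at 37 C, then acetylthiocholine hydrolysis followed over 40 min at room temperature via thiocholine-reactive Thiolite Green fluorescence (490/520 nm).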

[9] = biological target: Acetylcholinesterase (Homo sapiens) (UniProt P22303); assay: Acetylcholinesterase (AChE) small molecule antagonists: enzyme-based qHTS assay with human liver microsomes (AID 1347399; calls by dose curve; further: nearly all actives have a fitted effect of over 60% in size); settings: Potency: qHTS inhibition
Method in brief: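 Recombinant human AChE (50 mU/mL in the enzyme mix) and human liver microsomes (0.25 mg/mL final) were preincubated with compound and NADPH (0.25 mg/mL final) for 30 min at 37 C. Acetylthiocholine/DTNB was then added; thiocholine was read colorimetrically after 10 min at room temperature.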

[10] = biological target: Cytochrome P450 2C19 (Homo sapiens) (UniProt P33261); assay: Cytochrome P450 Family 2 Subfamily C Member 19 (CYP2C19) small molecule antagonists: luciferase reporter qHTS assay (AID 1671197); further: nearly all actives have a fitted effect of over 65% in size; further: potency means the concentration at half of the fitted maximal effect
Method in brief: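 Inhibition of CYP2C19 was scored from loss of luminescence in a P450-Glo proluciferin substrate assay, NADPH-started and run 1 h at 37C, with ketoconazole as positive control.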

[11] = biological target: Cytochrome P450 2C9 (Homo sapiens) (UniProt P11712); assay: Cytochrome P450 Family 2 Subfamily C Member 9 (CYP2C9) small molecule antagonists: luciferase reporter qHTS assay (AID 1671198); further: nearly all actives have a fitted effect of over 50% in size; further: potency means the concentration at half of the fitted maximal effect
Method in brief: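 CYP2C9 activity was measured with a P450-Glo proluciferin substrate. Enzyme–substrate mix was held with compound for 10 min at room temperature, then NADPH regeneration solution was added for 1 h at 37C. Luciferin product was read as luminescence.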

[12] = biological target: Cytochrome P450 1A2 (Homo sapiens) (UniProt P05177); assay: Cytochrome P450 Family 1 Subfamily A Member 2 (CYP1A2) small molecule antagonists: luciferase reporter qHTS assay (AID 1671199); further: nearly all actives have a fitted effect of over 50% in size; further: potency means the concentration at half of the fitted maximal effect
Method in brief: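 Luminescence readout (relative luminescence units) after luciferin detection reagent, 20 min RT. Preceded by 1 h room-temperature CYP1A2 reaction with NADPH regeneration solution following 10 min compound preincubation with enzyme and proluciferin substrate. Furafylline positive control.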

[13] = biological target: Voltage-gated inwardly rectifying potassium channel KCNH2 (Homo sapiens) (UniProt Q12809); assay: Human Ether-a-go-go-Related Gene (hERG) channel small molecule antagonists: fluorescence cell-based qHTS assay (AID 1671200); further: nearly all actives have a fitted effect of over 50% in size; further: potency means the concentration at half of the fitted maximal effect
Method in brief: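 In this thallium-flux screen, overnight-cultured U2OS cells bearing the channel are dye-loaded in darkness for an hour, rested 10 min at room temperature, and then monitored kinetically at 480/540 nm for two minutes post-stimulus.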

[14] = biological target: Cytochrome P450 3A4 (Homo sapiens) (UniProt P08684); assay: Cytochrome P450 Family 3 Subfamily A Member 4 (CYP3A4) small molecule antagonists: luciferase reporter qHTS assay (AID 1671201); further: nearly all actives have a fitted effect of over 50% in size; further: potency means the concentration at half of the fitted maximal effect
Method in brief: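 CYP3A4 activity was followed with a P450-Glo proluciferin substrate. Test compounds in DMSO were preincubated 10 min; NADPH regeneration then ran 1 h, and light output was read 20 min after detection reagent.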

[15] = biological target: Nuclear receptor subfamily 1 group I member 2 (Homo sapiens) (UniProt O75469); assay: Human pregnane X receptor (PXR) small molecule agonists, qHTS assay (AID 1346982); further: nearly all actives have a fitted effect of over 35% in size; further: potency means the concentration at half of the fitted maximal effect
Method in brief: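 HepG2 PXR-Luc reporter line, 5% charcoal-stripped FBS; 5 hr pre-incubation, compound (DMSO) 24 hr at 37 C/5% CO2; ONE-Glo 30 min RT; luminescence read-out.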

[16] = biological target: Acetylcholinesterase (Homo sapiens) (UniProt P22303); assay: Acetylcholinesterase (AChE) small molecule antagonists: colormetric cell-based qHTS assay (AID 1347395; calls by dose curve; further: nearly all actives have a fitted effect of over 30% in size)
Method in brief: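 After overnight attachment at 37 C, SH-SY5Y cells get 30 min compound exposure; detection cocktail (acetylthiocholine, DTNB) then incubates 90 min at 37 C, and absorbance reflects AChE-generated thiocholine.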

[17] = biological target: Cytochrome P450 2D6 (Homo sapiens) (UniProt P10635); assay: Cytochrome P450 Family 2 Subfamily D Member 6 (CYP2D6) small molecule antagonists: luciferase reporter qHTS assay (AID 1671196); further: nearly all actives have a fitted effect of over 50% in size; further: potency means the concentration at half of the fitted maximal effect
Method in brief: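 Luminogenic proluciferin substrate, CYP2D6 enzyme; 10 min RT preincubation with compound, NADPH regeneration system added, 1 h RT. Stop/detection reagent, 20 min RT, luminescence read (RLU). Signal proportional to CYP activity.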

Chain of Cytochrome P450 2C9 (Homo sapiens) (P11712 whole entry, looked up): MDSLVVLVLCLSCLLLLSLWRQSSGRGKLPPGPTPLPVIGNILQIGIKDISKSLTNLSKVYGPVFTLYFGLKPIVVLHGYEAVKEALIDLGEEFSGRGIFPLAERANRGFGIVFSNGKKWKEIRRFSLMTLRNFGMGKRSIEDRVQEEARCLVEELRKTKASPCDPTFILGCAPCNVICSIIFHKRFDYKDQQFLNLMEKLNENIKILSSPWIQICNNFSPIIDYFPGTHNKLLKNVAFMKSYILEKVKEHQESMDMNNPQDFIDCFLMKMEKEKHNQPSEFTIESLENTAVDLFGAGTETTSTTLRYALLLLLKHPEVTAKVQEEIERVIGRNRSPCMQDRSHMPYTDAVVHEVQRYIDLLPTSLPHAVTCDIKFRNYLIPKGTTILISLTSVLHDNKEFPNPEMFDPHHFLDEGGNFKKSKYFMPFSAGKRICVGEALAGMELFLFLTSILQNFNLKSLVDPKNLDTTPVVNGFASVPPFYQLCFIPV
Chain of Cytochrome P450 1A2 (Homo sapiens) (P05177 whole entry, looked up): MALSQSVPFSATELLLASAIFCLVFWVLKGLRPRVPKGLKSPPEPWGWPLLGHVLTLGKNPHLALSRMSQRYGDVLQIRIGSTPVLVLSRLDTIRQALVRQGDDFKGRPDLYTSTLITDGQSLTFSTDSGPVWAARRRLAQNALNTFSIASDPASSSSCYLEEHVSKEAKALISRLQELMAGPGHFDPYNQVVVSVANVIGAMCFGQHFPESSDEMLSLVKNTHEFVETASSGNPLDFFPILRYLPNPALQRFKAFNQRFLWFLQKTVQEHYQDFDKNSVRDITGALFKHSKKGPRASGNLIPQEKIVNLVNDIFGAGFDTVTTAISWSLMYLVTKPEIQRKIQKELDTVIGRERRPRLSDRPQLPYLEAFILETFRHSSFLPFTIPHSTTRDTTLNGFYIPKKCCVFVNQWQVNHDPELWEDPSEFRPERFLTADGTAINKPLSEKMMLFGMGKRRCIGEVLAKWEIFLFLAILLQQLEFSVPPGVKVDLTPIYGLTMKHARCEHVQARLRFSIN
Chain of Cytochrome P450 2C19 (Homo sapiens) (P33261 whole entry, looked up): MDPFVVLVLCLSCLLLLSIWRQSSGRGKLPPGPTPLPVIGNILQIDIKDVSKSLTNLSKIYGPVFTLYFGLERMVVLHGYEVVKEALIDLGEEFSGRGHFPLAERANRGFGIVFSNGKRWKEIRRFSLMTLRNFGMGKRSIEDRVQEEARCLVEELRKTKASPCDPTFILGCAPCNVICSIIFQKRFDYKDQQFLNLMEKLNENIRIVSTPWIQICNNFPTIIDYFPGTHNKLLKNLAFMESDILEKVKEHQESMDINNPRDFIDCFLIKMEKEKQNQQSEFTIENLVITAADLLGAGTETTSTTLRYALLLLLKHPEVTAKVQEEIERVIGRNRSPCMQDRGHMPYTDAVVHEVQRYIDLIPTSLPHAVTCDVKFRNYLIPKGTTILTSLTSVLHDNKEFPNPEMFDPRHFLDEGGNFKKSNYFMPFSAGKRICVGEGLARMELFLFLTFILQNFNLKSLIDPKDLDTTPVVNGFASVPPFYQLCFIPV
Chain of Thyrotropin-releasing hormone receptor (Homo sapiens) (P34981 whole entry, looked up): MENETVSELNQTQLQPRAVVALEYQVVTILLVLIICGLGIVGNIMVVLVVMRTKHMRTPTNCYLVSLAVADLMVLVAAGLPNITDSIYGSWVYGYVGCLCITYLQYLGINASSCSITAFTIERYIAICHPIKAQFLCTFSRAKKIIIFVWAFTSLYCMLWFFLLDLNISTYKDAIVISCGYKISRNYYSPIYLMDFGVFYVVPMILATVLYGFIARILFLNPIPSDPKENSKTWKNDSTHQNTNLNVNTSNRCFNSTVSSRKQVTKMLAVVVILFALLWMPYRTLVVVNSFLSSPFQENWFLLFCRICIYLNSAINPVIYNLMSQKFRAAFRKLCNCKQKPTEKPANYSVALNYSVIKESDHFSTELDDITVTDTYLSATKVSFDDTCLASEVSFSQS
Chain of Cytochrome P450 2D6 (Homo sapiens) (P10635 whole entry, looked up): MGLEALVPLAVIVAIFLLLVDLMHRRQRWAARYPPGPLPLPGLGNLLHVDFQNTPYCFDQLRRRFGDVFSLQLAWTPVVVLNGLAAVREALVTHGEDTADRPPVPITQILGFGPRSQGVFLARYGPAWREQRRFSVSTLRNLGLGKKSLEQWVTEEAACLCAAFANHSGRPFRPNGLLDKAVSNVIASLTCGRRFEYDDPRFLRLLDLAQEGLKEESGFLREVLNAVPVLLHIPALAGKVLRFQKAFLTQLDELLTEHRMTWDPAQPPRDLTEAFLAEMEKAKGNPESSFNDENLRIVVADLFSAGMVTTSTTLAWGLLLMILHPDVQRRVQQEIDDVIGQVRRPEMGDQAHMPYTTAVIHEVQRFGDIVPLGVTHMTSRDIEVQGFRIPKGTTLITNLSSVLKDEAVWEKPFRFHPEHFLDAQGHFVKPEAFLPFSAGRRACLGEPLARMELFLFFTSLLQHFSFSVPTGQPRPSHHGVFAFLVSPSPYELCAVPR
Chain of Voltage-gated inwardly rectifying potassium channel KCNH2 (Homo sapiens) (Q12809 whole entry, looked up): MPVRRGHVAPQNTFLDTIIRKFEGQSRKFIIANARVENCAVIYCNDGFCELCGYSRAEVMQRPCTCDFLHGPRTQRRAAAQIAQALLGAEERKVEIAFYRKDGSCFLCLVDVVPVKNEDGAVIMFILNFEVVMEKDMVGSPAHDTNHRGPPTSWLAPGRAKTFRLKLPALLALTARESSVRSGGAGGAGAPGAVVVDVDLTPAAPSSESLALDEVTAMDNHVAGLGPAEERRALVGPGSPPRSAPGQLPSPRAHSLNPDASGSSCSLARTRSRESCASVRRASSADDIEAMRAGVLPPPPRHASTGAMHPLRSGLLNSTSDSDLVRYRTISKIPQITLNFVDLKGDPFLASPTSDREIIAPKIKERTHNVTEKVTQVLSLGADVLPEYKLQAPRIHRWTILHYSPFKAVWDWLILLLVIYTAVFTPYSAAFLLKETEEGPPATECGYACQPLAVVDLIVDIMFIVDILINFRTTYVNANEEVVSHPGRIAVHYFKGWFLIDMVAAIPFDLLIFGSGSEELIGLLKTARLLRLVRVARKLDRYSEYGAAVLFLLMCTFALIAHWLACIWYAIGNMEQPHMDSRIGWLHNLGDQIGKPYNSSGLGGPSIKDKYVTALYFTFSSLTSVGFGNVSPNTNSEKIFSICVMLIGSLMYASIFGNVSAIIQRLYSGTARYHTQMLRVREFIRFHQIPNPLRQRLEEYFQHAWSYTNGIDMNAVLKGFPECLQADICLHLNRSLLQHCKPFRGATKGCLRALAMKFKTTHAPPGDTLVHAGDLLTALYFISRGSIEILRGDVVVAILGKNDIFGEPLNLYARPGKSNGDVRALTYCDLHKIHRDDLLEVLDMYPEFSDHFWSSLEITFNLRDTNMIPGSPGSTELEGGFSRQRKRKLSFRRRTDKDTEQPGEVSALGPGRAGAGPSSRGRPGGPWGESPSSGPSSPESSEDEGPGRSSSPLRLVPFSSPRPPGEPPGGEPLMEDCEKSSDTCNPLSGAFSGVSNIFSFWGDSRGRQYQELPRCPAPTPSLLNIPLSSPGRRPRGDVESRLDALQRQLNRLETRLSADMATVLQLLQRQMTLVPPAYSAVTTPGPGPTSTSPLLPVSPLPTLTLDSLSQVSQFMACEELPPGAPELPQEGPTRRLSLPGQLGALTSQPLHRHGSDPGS
Chain of Cytochrome P450 3A4 (Homo sapiens) (P08684 whole entry, looked up): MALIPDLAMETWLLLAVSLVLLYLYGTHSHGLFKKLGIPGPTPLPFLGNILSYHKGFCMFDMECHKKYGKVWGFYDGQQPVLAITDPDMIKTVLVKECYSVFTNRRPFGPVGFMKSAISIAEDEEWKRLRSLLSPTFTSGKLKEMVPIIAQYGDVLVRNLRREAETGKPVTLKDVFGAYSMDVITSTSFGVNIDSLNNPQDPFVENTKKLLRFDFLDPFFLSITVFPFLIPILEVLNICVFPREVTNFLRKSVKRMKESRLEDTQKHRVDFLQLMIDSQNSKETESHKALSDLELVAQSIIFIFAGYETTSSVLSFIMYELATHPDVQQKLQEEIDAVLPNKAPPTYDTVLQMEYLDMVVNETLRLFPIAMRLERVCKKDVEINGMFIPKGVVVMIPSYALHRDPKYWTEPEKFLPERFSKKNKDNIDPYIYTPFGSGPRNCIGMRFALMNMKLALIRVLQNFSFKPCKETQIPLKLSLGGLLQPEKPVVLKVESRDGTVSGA
Chain of Nuclear receptor subfamily 1 group I member 2 (Homo sapiens) (O75469 whole entry, looked up): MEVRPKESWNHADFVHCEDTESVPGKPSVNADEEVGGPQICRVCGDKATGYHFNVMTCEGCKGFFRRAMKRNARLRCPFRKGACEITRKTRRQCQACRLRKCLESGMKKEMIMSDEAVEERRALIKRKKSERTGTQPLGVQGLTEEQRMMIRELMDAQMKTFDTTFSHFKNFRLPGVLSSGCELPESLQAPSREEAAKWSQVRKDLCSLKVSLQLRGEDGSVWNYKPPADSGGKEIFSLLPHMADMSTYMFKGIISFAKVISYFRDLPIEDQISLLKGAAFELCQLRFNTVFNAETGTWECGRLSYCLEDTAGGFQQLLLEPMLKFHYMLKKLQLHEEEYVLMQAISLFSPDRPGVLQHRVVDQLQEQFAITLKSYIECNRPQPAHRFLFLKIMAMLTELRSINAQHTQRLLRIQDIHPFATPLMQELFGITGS

Compound | Potency [1] | Potency [2] | Potency [3] | Potency [4] | Potency [5] | Potency [6] | Potency [7] | Potency [8] | Potency [9] | Potency [10] | Potency [11] | Potency [12] | Potency [13] | Potency [14] | Potency [15] | Potency [16] | Potency [17]
CC(C)(CCl)C(=O)Cl | inactive | inactive | inactive | inactive | inactive | inactive | inactive | inactive | inactive | inactive | inactive | inactive | inactive | inactive |  |  | 
OCCCBr | inactive | inactive | inactive | inactive | inactive |  | inactive | inactive | inactive |  |  | 61.8 µM (active) | inactive |  | inactive |  | 
O=[N+]([O-])c1cc(C(F)(F)F)cc([N+](=O)[O-])c1Cl | inactive |  | inactive | 68.9 µM (active) | inactive | 61.4 µM (active) | inactive | inactive | inactive |  |  |  | inactive | inactive |  | inactive | 17.9 µM (active)
CCC(C)(NC(=O)c1cc(Cl)c(C)c(Cl)c1)C(=O)CCl (stereo unspecified) | inactive |  | 61.5 µM (active) | 24.5 µM (active) | 21.8 µM (active) |  | inactive |  | inactive | 25.3 µM (active) | 35.8 µM (active) | 2.26 µM (active) | 43.9 µM (active) | 6.37 µM (active) |  | inactive | 35.8 µM (active)
OC(c1ccc(Cl)cc1)(c1ccc(Cl)cc1)c1cccnc1 | inactive |  | inactive | 61.1 µM (active) | inactive | inactive | inactive | inactive | inactive | 0.0796 µM (active) | 0.448 µM (active) | 35.6 µM (active) | 34.7 µM (active) | 2.24 µM (active) | 61.1 µM (active) | inactive | 11.2 µM (active)
Oc1ccc(Cl)c(Cl)c1Cl | inactive |  |  |  | inactive |  | inactive | inactive | inactive | 26.1 µM (active) |  | 26.1 µM (active) | inactive |  | 63.4 µM (active) | inactive | 
N#CCC#N | inactive |  | inactive | 30.6 µM (active) | inactive |  | inactive | inactive | inactive |  | 63.3 µM (active) | inactive | inactive |  |  |  | 
ClP(Cl)(Cl)(Cl)Cl | inactive | inactive | inactive |  |  | inactive | inactive | inactive | inactive |  | inactive | inactive | inactive |  | inactive | inactive | inactive
CCCCN(N=O)C(=N)N[N+](=O)[O-] | inactive |  | inactive | 62.4 µM (active) | inactive |  | inactive | inactive | inactive |  | inactive | 40.8 µM (active) | inactive |  | inactive | inactive | 
[O-][Cl+]O | inactive |  | inactive | inactive | inactive | inactive | inactive | inactive | inactive |  | inactive | inactive | inactive | inactive | inactive |  | inactive
CC(=O)c1cc2c(cc1C)C(C)(C)C(C)CC2(C)C (stereo unspecified) | inactive | inactive |  |  |  | inactive | inactive | inactive | inactive |  |  |  | 13.8 µM (active) | 25.2 µM (active) |  | inactive | inactive
CCCCC(O)(Cn1cncn1)c1ccc(Cl)cc1Cl (stereo unspecified) | inactive |  |  |  | inactive |  | inactive | inactive | inactive |  |  | 35.6 µM (active) | inactive | 0.126 µM (active) | 24.3 µM (active) | inactive | 31.7 µM (active)
CCOC(=O)[C@]1(c2ccccc2)Oc2ccccc2[C@@H]1N | inactive |  | inactive |  | inactive | inactive |  |  |  | 35.6 µM (active) |  | 63.3 µM (active) | 3.09 µM (active) |  |  |  | 0.2 µM (active)
O=C(Nc1ccccc1)Nc1cnns1 | inactive |  | inactive | 54.4 µM (active) | inactive | inactive | inactive | inactive |  | 39.9 µM (active) | 35.6 µM (active) | 3.56 µM (active) | inactive | 3.56 µM (active) |  | inactive | 31.7 µM (active)
CC1(C)CCC(Cc2ccc(Cl)cc2)C1(O)Cn1cncn1 (stereo unspecified) | inactive |  | inactive | 68.6 µM (active) | inactive |  | inactive | inactive | inactive | 0.126 µM (active) | 0.178 µM (active) | 39.9 µM (active) |  | 0.0317 µM (active) | 9.69 µM (active) | inactive | 35.6 µM (active)
NS(=O)(=O)C(F)(F)C(F)(F)C(F)(F)C(F)(F)C(F)(F)C(F)(F)C(F)(F)C(F)(F)F | inactive |  | inactive | inactive | inactive | inactive | inactive | inactive | inactive |  | 0.633 µM (active) | inactive | inactive | inactive |  | inactive | inactive
